# Compound activity deposited in PubChem BioAssay by National Center for Advancing Translational Sciences (NCATS).
# Hits are enriched below; roughly 7.9% of the tested compounds scored in any of these assays.
# HCMV antiviral: inhibitors of human cytomegalovirus | HFF cells, HCMV-luciferase reporter, 72 h; active compounds read low | 410,000 tested, 4.5% active | activity change, negative = inhibition, % at 57.5 µM; in the data active means activity change below about -60%; inconclusive means no clear call, values can overlap the other calls; inactive means above about -39%
#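 Human foreskin fibroblasts infected with luciferase-reporter HCMV at MOI 1 PFU/cell, compounds at two doses. Luciferase measured 72 h post infection; normalized to buffer-only basal and Salinomycin (10uM) controls.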
# HCV inh: inhibitors of hepatitis C virus infection; 340,000 tested, 3.4% active; AID 651820; Huh7.5.1 HCVcc-Cre infection, luciferase reporter, 44 h; Potency, µM (series often up to 41.8 µM), inactives show top-dose activity change, negative = inhibition, usual class: inhibitors; active means well fitted inhibition curve with a large enough effect; inconclusive means small, poorly fitted or top-dose-only effect, or another doubt; inactive means no such curve, though single readings can be large or run the other way; further: potency means the concentration at half of the fitted maximal effect
#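 Whole-lifecycle infectious HCVcc-Cre system; cells 1,000/well, compound then virus (~0.5 moi) added 4 h after plating, 44 h culture. Luciferase read 15 sec following 15 min substrate incubation, room temp.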
# FMDV antiviral: foot and mouth disease virus antiviral activity. FMDV antiviral cell-based qHTS. Potency, µM (top dose mostly 57.9 µM), for inactives: at the highest dose activity change, negative = inhibition, most hits filed as inhibitors. 410,000 tested, 1.2% active. AID 1159524; calls by dose curve; tested in HEK293T cells; further: read-out not given here; potency means the concentration at half of the fitted maximal effect; nearly all actives have a fitted effect of over 45% in size
# Marburg entry inh: Marburg virus entry inhibition; AID 540276; 300,000 tested, 1.8% active; Potency, µM (highest dose often 37.8 µM), for the others: at the highest dose activity change, negative = inhibition, most hits filed as inhibitors; Marburg virus pseudotyped entry inhibition, cell reporter; calls by dose curve; tested in HEK293 cells; further: potency means the concentration at half of the fitted maximal effect
# Lassa entry inh: inhibitors of Lassa virus binding or cell entry; Lassa virus pseudotype entry inhibition, cell reporter; Potency, µM (series often up to 37.9 µM), inactives show at the highest dose activity change, negative = inhibition, hits mostly inhibitors; 300,000 tested, 1.2% active; AID 540256; calls by dose curve; tested in HEK293 cells; further: potency means the concentration at half of the fitted maximal effect; nearly all actives have a fitted effect of over 50% in size
# Numbers without * were called inactive; ? = inconclusive; nt = not tested or not shown; [ ] = remark or other dose. On the % scale 0 is the no-effect control and ±100 the full control effect.
SMILES,HCMV antiviral,HCV inh,FMDV antiviral,Marburg entry inh,Lassa entry inh
O=c1cc(-c2ccccc2)[nH]c2ccc(F)cc12,-62.0*,-9.6%,4.8%,-44.6%,?
COc1cccc(N2C(=O)C(CC(=O)Nc3ccc(F)cc3)N(CCC3=CCCCC3)C2=O)c1 (stereo not drawn),-4.7,nt,-17.7%,?,?
Cc1ccc(-c2cc(=O)c3cc(F)ccc3[nH]2)cc1,-0.4,-5.8%,35.3%,-21.6%,14.8%
O=C1COc2ccc(S(=O)(=O)N3CCN(c4cccc(C(F)(F)F)c4)CC3)cc2N1,0.0,?,-6.4%,-27.5%[46.1 µM],?
CC(=NNC(=S)SCc1ccccc1)c1ccccn1,-96.5*,0.316µM*,?,0.891µM*,1.58µM*
O=C(Nc1ccc2oc(=O)ccc2c1)c1ccc(-c2cccc(Cl)c2)o1,-64.4*,10µM*,-17.2%,nt,nt
CC(=O)c1ccc(N2CCN(S(=O)(=O)c3ccc4c(c3)CC(C)N4C(=O)C3CC3)CC2)cc1 (stereo not drawn),-14.2,3.55µM*,?,nt,nt
CCc1noc(C)c1C(=O)OCC(=O)Nc1nc(-c2ccc(F)c(F)c2)cs1,14.2,?,14.1µM*,?,?
O=C(Cn1c(=O)nc(-c2ccccc2)c2ccccc21)N1CCN(c2ccc(F)cc2)CC1,-38.2,nt,34.0%,nt,13.8%[46.1 µM]
CC1(C)Cc2c(cnn2-c2ccc(F)cc2)C(NC(=O)c2ccco2)C1 (stereo not drawn),-22.1,2.3%,14.5%,0.2%,-1.2%
CCOc1cc(C(=O)Nc2cc(C)ccn2)cc(OCC)c1OCC,-94.5*,?,-29.8%,?,?
CN1C(=O)N(C)c2ccc(Br)c3cccc1c23,?,14.1µM*,-11.8%,nt,nt
O=c1c(-c2ccccc2)nc2ccccc2n1C(CCc1ccccc1)c1nc2ccccc2[nH]1 (stereo not drawn),-66.6*,nt,-7.7%,nt,nt
COc1ccc(C(=O)Cc2cc(OC)c(OC)cc2C(=O)c2ccccc2F)cc1OC,-5.0,10µM*,-11.6%,nt,nt
C/C(=N/N=C/c1ccc(N(C)C)cc1)c1ccccc1,-31.6,-4.5%,10µM*,?,?
COc1ccc(CCNC(=O)c2ccc(-n3c(C)cc4c3CCC(C)C4)cc2)cc1OC (stereo not drawn),?,nt,0.0%,nt,?
COC(=O)c1ccc(CN2C[C@H](Sc3ccccn3)C[C@H]2C(=O)N(C)C)cc1,nt,nt,10.8%,nt,nt
COc1ccccc1NS(=O)(=O)c1ccc(N/N=C(\C)C(C)C)c([N+](=O)[O-])c1,-61.1*,?,-9.9%,?,?
Cc1cc(Cl)c(S(=O)(=O)Nc2ccc3c(c2)OCCO3)cc1OCC(=O)NC1CCCCC1,-69.8*,-18.7%,?,?,-50.6%
COc1ccc(-c2cc(NC=O)c3ncc(-c4cccc(C(F)(F)F)c4)n3c2)c(OC)c1,89.8,nt,?,nt,nt
Cc1cccc(-c2nnc(SCCC(=O)O)o2)c1,-87.8*,nt,?,?,1.26µM*
CC(=O)c1ccc(Oc2ccc(C(=O)c3ccc(C)c(C)c3)cc2[N+](=O)[O-])cc1,19.0,3.8%,0.0%,?,1.46µM*
CCCc1nn(C)c2c1[C@@H](c1cccnc1)C(C#N)=C(N)O2,nt,nt,nt,-3.8%,nt
C=C(C)C(=O)/C=C/C=C/c1ccccc1,nt,nt,nt,-87.0%[14.2 µM],nt
Cc1cccc(C(=O)N2CCN(c3ccccn3)CC2)c1,-7.6,22.9%,-11.6%,-15.7%,24.1%
SMILES,HCMV antiviral,HCV inh,FMDV antiviral,Marburg entry inh,Lassa entry inh
FC(F)Sc1ccc(NC(=S)NC2CCCC2)cc1,-28.1,-0.7%,30.2%,0.1%[46.1 µM],6.7%
Cc1cc(NC(=O)c2ccc(S(=O)(=O)N3CCc4ccccc43)cc2)no1,?,25.2%,?,18.2%,?
Cc1ccc(/C=C(\C#N)C(=O)NCC2CCCO2)o1 (stereo not drawn),?,2.8%,30.4%,17.9%,9.7%
COc1ccc(N2CC(NC(=O)COc3ccc4ccccc4c3)CC2=O)cc1OC (stereo not drawn),-0.9,nt,-3.9%,nt,-5.8%[46.1 µM]
Cc1ccc(S(=O)(=O)Nc2cccc(C(=O)NCc3cccnc3)c2)cc1F,-30.2,?,-4.6%,-28.3%,?
COc1ccc(CCn2c(C3CCCCC3)nc3c(c(=O)c4ccccc4n3C)c2=O)cc1OC,?,?,-18.4%,?,-25.6%[46.1 µM]
c1ccc2[nH]c(NCCCc3cnc[nH]3)nc2c1,nt,nt,15.1%,nt,nt
Cc1cccc(NC(=O)Cn2cc(C(=O)C3CCCCC3)c3ccccc32)c1,5.4,nt,-10.0%,?,1.0%[46.1 µM]
O[C@@H]1CN=C2Sc3ccccc3N2C1,nt,nt,nt,-9.4%,nt
CCCN(CC(=O)Nc1ccccc1C)C(=O)C1CCN(S(=O)(=O)c2ccc3c(c2)OCCO3)CC1,63.0,-4.6%,-5.1%,nt,nt
O=C(Nc1ccc(Br)c(Cl)c1)C1CC1,-62.2*,?,-8.8%,4.3%,6.9%
O=C(NCc1cccnc1)c1cccc(NS(=O)(=O)c2ccc(Br)cc2)c1,-38.1,12.6µM*,-23.1%,?,6.9%
CCC(=O)Nc1nc2ccccc2n1CCN1CCOCC1,-20.9,2.7%,-5.4%,-2.0%,?
COc1cccc(N2CCN(CC(=O)Nc3nnc(-c4ccccc4)s3)CC2)c1,-21.4,6.31µM*,15.8µM*,?,0.794µM*
Cc1ccc(S(=O)(=O)CC(CN2CCCCC2)N2CCCCC2)cc1 (stereo not drawn),-98.8*,15.8µM*,28.2µM*,10.3%[46.1 µM],14.9%
CN(C)c1ccc(/C=N/NC(=O)CCc2c[nH]c3ccccc23)cc1,-0.6,-11.2%,10.4%,?,2µM*
COc1ccc(-c2sc3ccccc3c2/C=C/c2ccncc2)cc1,26.0,7.08µM*,-24.7%,nt,nt
Cc1cc2cc3c(cc2nc1SCC(=O)O)OCCO3,-34.9,12.9%,12.6%,13.9%,1.7%
O=C(CCSc1nc(-c2ccco2)cc(C(F)(F)F)n1)NCc1cccs1,-17.1,10µM*,-9.3%,7.8%,-7.9%
O=C(Nc1ccc2nn(-c3ccccc3)nc2c1)c1ccc(-c2cccc(Cl)c2)o1,-74.6*,nt,-11.0%,nt,-1.5%[46.1 µM]
CCOc1ccc(C(=O)Nc2ccc(OCc3cc(=O)n4cccc(C)c4n3)cc2)cc1,-7.0,nt,-11.2%,nt,10.4%[46.1 µM]
COc1cc(/C=C2\SC(=S)N(N(C)c3ccccc3)C2=O)ccc1O,-101.1*,34.6%,-2.8%,nt,nt
CCOC(=O)c1cnc2ccc(C)cc2c1N(C)Cc1ccccc1,-60.1*,-15.5%,-25.9%,?,?
Cc1c(C(=O)NCc2cccc(Cl)c2)sc2nc[nH]c(=O)c12,3.4,nt,5.1%,nt,-2.2%[46.1 µM]
Cc1ccc(NC(=O)c2nc(S(=O)(=O)Cc3ccccc3C)ncc2Cl)cc1C,-98.1*,?,39.8µM*,?,?
Cc1ccc(N=Cc2ccc(N(C)C)cc2)cc1,36.8,-6.5%,-14.1%,-3.3%,-2.7%
